# Screening data (PubChem)
# GPR151 activ – activates the human receptor GPR151 | Q8TDV0 | PathHunter beta-arrestin GPR151 cells, luminescence | activation, % at 11.2 µM | actives 1% (n = 650,000) | AID 1508602; in the data active = activation above about 4.9%
# TEAD-YAP block – TEAD-YAP interaction inhibition. HEK-TIYL cells, TEAD-Gal4/YAP UAS-luciferase luminescence. AID 1259422. inhibition, % at 9.12 µM. actives 1.4% (n = 640,000); in the data active = inhibition above about 32%
# MITF primary – inhibitors of human MITF; O75030; actives 0.91% (n = 650,000); AlphaScreen MITF homodimerization, bead proximity signal; inhibition, % at 2.6 µM; AID 1259374; in the data active = inhibition above about 50%
# Target sequence (O75030 whole entry, looked up): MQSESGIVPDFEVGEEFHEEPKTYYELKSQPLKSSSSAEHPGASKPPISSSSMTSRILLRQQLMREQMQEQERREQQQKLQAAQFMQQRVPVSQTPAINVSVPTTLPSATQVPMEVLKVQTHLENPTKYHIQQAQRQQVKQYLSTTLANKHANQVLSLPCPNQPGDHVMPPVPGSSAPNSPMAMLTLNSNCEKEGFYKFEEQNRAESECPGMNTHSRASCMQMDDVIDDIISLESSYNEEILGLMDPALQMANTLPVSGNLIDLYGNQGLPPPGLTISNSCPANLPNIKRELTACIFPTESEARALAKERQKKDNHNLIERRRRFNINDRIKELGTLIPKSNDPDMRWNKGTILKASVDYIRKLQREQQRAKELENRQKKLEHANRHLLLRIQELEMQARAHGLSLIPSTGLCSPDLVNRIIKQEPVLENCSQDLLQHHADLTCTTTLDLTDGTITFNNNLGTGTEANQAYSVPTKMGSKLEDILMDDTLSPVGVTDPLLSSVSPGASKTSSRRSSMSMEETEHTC
# FBW7 activator – activators of human E3 ligase FBW7; Q969H0; AlphaScreen FBW7–phospho-cyclin E peptide binding, activator screen; normalized activity (activation), % at 26.1 µM; actives 0.13% (n = 650,000); in the data active = normalized activity above about 1.9%;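 note: purified mutant Fbw7 with reduced substrate affinity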
# GPR151 confirm – human GPR151 activation, confirmation screen | shares compounds with GPR151 activ | GPR151 PathHunter beta-arrestin cells, luminescence, 90 min; % of EA-reagent control over plate median | activation, % at 11.2 µM | 6,700 tested, under 10 active;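 active = mean percent activation across replicates above the confirmation screen cutoff of 4.91%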
# GPR119 counter – GPR119 activation, counter-screen for GPR151 activators. shares compounds with GPR151 activ. GPR119 PathHunter beta-arrestin cells, luminescence, 90 min; 0 = compound-well median, 100 = enzyme-acceptor control. activation, % at 11.2 µM. actives 0.3% (n = 6,700);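 active = mean percent activation in the counterscreen above 29.09%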;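 note: counterscreen on off-target GPR119 to flag nonselective hits from the GPR151 activator screen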
# Hits are given with their value; 0 = inactive; - = not tested or not shown. The list is not random: actives were taken first. Their share in the collection is about 3.4%.
SMILES,GPR151 activ,TEAD-YAP block,MITF primary,FBW7 activator,GPR151 confirm,GPR119 counter
CCOC(=O)Cn1nnnc1CN(Cc1ccccc1)Cc1cc2cc(C)ccc2[nH]c1=O,6.4,0,0,0,0,0
Cc1cc(N2CCOCC2)nc(N2CCN(C(=O)C(C)C)CC2)n1,0,0,0,0,-,-
Cc1nc2c(nnn2Cc2ccccc2)c(=O)n1Cc1ccccc1,10,0,0,0,0,0
Cn1ccc(-c2cccs2)nc1=NC#N,0,0,0,0,-,-
CCn1c(COc2ncnc3ccccc23)nc2cc(S(=O)(=O)N(C)C)ccc21,5.2,0,0,0,0,0
Cc1ccn2c(-c3csc(Nc4ccc(S(N)(=O)=O)cc4)n3)c(C)nc2c1,0,0,0,0,-,-
COc1ccc(NC(=O)CSc2nc3ccc(N)cc3s2)cc1,0,0,0,0,-,-
CN(C)CCN(Cc1ccccc1)Cc1ccccc1O,0,0,0,0,-,-
O=C(c1cc(Cl)ccc1Cl)N(CCn1cccn1)c1nc2c(F)cccc2s1,6.1,0,0,0,0,0
O=C(NCc1ccco1)c1ccc(Br)cc1,0,0,0,0,-,-
Cc1ccc(NC(=O)C(C)N2C(=O)c3ccccc3C2=O)cc1C (centres undefined),6.3,0,0,0,0,0
CC(NC(=O)C1CC1)C(c1cccs1)N1CCN(c2ccccc2)CC1 (centres undefined),5.7,0,0,0,0,0
Cc1cccc(NC(=O)C(=O)NC2CCCCC2)c1,5.5,0,0,0,0,0
CSc1ccc(S(=O)(=O)N(CC(=O)O)c2ccc(C)cc2)cc1,5.8,0,0,0,0,0
CCOc1cc(C(=O)NCc2ccccc2)ccc1OC,14.1,0,0,0,0,0
COc1cc(OC)cc(-c2nc(=S)[nH][nH]2)c1,6.8,0,0,0,0,0
COc1ccc(C(=O)NCC(=O)OCc2ccc([N+](=O)[O-])cc2)cc1,8.1,0,0,0,0,0
O=C(NCCO)/C(=C\c1cccc([N+](=O)[O-])c1)NC(=O)c1ccccc1,11.5,0,0,0,0,0
COc1cccc(N2C(=O)CC(N3CCN(c4ccccn4)CC3)C2=O)c1 (centres undefined),5.1,0,0,0,0,0
CN1C/C(=C/c2cccs2)C(=O)/C(=C/c2cccs2)C1,0,0,0,0,-,-
CCOC(=O)C1=C(C)NC(=O)NC1c1ccc(OCC(=O)N2CCCCC2)c(OC)c1 (centres undefined),0,0,0,0,-,-
CCC(Cc1ccccc1)NCc1c(C(=O)O)n(Cc2ccccc2)c2ccccc12 (centres undefined),0,0,0,0,-,-
CC(=O)c1cccc(-c2nc(C)cc(NCCN3CCOCC3)n2)c1,11.3,0,0,0,0,0
CCOC(=O)c1cnc2ccccc2c1Nc1ccc(O)cc1,0,0,0,0,-,-
CN1CCN(Cc2ccc(C#CCCO)cc2)CC1CCO (centres undefined),5.0,0,0,0,0,0
SMILES,GPR151 activ,TEAD-YAP block,MITF primary,FBW7 activator,GPR151 confirm,GPR119 counter
Cc1cnc(CNC(=O)CN2Cc3ccccc3OC(c3ccccc3F)C2)cn1 (centres undefined),0,0,0,0,-,-
COC(=O)c1ccc(NC(=O)/C(=C\c2ccc(OC)c(OC)c2)NC(=O)c2ccc(Cl)cc2)cc1,7.8,0,0,0,0,0
COc1ccc(-c2noc(CC(=O)Nc3cccc(Cl)c3)n2)cc1,0,0,0,0,-,-
CN(C)CC(C)(C)CNCC(=O)Nc1cc(C(F)(F)F)cc(C(F)(F)F)c1,6.0,0,0,0,0,0
O=C(CSc1cccc[n+]1[O-])NNC(=O)c1ccc(Br)cc1,0,0,0,0,-,-
Nc1ccccc1N=Cc1sc2ccccc2c1O,0,0,0,0,-,-
O=C(N/N=C/c1ccccc1Cl)c1cccs1,0,0,0,0,-,-
COc1ccc(S(=O)(=O)Nc2ccc(F)c(F)c2)cc1C,14,0,0,0,0,0
Cc1ccc(-n2ncc3c(=O)n(CC(=O)Nc4cccc5ccccc45)cnc32)cc1C,6.7,0,0,0,0,0
O=C(O)CNC(=O)CC1S/C(=N/N=C/c2ccccc2O)NC1=O (centres undefined),0,0,0,0,-,-
c1cncc(CNc2nc(Nc3ccc(N4CCOCC4)cc3)nc3c2ncn3C2CCCCC2)c1,0,0,0,0,-,-
CCCOc1ccc(NC(=O)C2CC(=O)N(CC)C(=Nc3ccc(C)c(C)c3)S2)cc1 (centres undefined),7.3,0,0,0,0,0
COc1cc(-c2c(C#N)c(N)n3c(nc4ccccc43)c2C#N)ccc1OCCCC#N,7.3,0,0,0,0,0
CCOCCn1c(=O)c2c(nc3n(-c4ccc(Cl)cc4)c(C)c(C)n23)n(C)c1=O,0,0,0,0,-,-
COc1ccc(C2C(C#N)=C(N)Oc3ccc4ccccc4c32)cc1OC (centres undefined),0,0,0,0,-,-
CC(C)n1cnc2c(Nc3ccccc3)nc(-c3cccc(N)c3)nc21,0,0,0,0,-,-
Cc1cc([N+](=O)[O-])ccc1NC(=S)NC(=O)COc1ccccc1,7.3,0,0,0,0,0
Cc1cc(NC(=O)C(C)n2cc([N+](=O)[O-])cn2)ccc1Br (centres undefined),5.2,0,0,0,0,0
CCc1n[nH]c(=S)n1/N=C/c1cccc(/C=N/n2c(CC)n[nH]c2=S)c1,0,0,0,0,-,-
CS(=O)(=O)N1CCC(C(=O)N2CCC(O)(c3ccccn3)CC2)CC1,11.0,0,0,0,0,0
C[C@@H](O)[C@@H]1NC(=O)[C@H]2CN(C(=O)Oc3ccc(Cl)cc3)CCN2C1=O,0,0,0,0,-,-
CCOc1ccc(-n2c(C)c(C(C)=O)c3cc(OC(C)=O)ccc32)cc1,5.3,0,0,0,0,0
CN(Cc1c(C(=O)N2CCCC2)nc2sccn12)CC(O)c1ccccc1 (centres undefined),5.8,0,0,0,0,0
CN1CCOc2cc(S(=O)(=O)Nc3ccccc3F)ccc21,16,0,0,0,0,0
O=C(c1cnn2c1NC(c1cccs1)CC2C(F)(F)F)N1CCN(C(c2ccccc2)c2ccccc2)CC1 (centres undefined),0,0,0,0,-,-
SMILES,GPR151 activ,TEAD-YAP block,MITF primary,FBW7 activator,GPR151 confirm,GPR119 counter
O=C(Cc1ccc2c(c1)CCCC2)Nc1nccs1,0,0,0,0,-,-
CCOc1ccc(C(=O)N/N=C(/C)c2ccc(Br)cc2)cc1,0,0,0,0,-,-
CC(NC(=O)c1ccccc1NS(=O)(=O)c1cccc([N+](=O)[O-])c1)c1ccccc1 (centres undefined),0,0,0,0,-,-
CCOC(=O)CN1C(=O)N[C@@H](c2cccc(C(F)(F)F)c2)C(C(C)=O)=C1C,10.0,-,0,0,0,0
COCC1CCCN(Cc2c(C(=O)N3CCCCCCC3)nc3sccn23)C1 (centres undefined),0,0,0,0,-,-
CCc1ccc(C2NCCc3cc4c(cc32)OCCO4)cc1 (centres undefined),0,0,0,0,-,-
CCn1c2ccccc2c2cc(NC(=O)Cn3cnc4c3c(=O)n(C)c(=O)n4C)ccc21,6.1,0,0,0,0,0
Cc1cc(NC(=O)c2cc3ccccc3oc2=O)n(-c2nc3ccccc3[nH]2)n1,8.1,0,0,0,0,0
